Measured values as given in ChEMBL document CHEMBL4513216, “Probing the Open Global Health Chemical Diversity Library for Multistage-Active Starting Points for Next-Generation Antimalarials” (ACS Infect Dis, 2020).
Screen size: about 68,000 compounds; about 2,700 (4%) showed an effect of 50% or more. Many of the other results were omitted from the sample, so strong results are more common in it than they were.

Each molecule was assayed on Plasmodium berghei (assay: Screen against P. berghei liver stage (PbLuc), transformed with Luciferase, at 2uM). Conditions: tested at 2 uM.
Type: functional, HepG2

Row | SMILES | INHIBITION [%]
1 | CCN(CC)C(=O)c1ccc(COc2ccccc2C#N)o1 | 9.54
2 | O=C(c1ccc(F)cc1F)N1CCN(C(=O)C2CCCCC2)CC1 | 16.54
3 | CSCc1ccc(C(=O)NCCCNc2ccc(C(F)(F)F)cn2)cc1 | 6.77
4 | Cc1occc1C(=O)N1CCn2c(COCC3CC3)cnc2C1C (stereo unspecified) | -5.65
5 | Cc1nc(C(=O)NCCS(=O)(=O)N2CCCC2)cs1 | 3.29
6 | O=C(c1ccc2c(c1)COC2)N1CCCC(n2cncn2)C1 (stereo unspecified) | -45.72
7 | COCCNc1nc(C2CCCC2)nc2c1CCNCC2 | 34.98
8 | Cc1cn2nc(N3CCCC3CC(C)(C)C)sc2n1 (stereo unspecified) | 29.11
9 | COC(=O)CCn1ccc(=O)c2cc(F)ccc21 | -17.26
10 | Cc1ncc(CNCC(C)O)c2cc(C(=O)c3ccc(Br)cc3)oc12 (stereo unspecified) | -4.01
11 | COc1ncccc1NC(=O)N1CCCC1c1cc(C)no1 (stereo unspecified) | 29.19
12 | O=C(CC1CCCC1)NCCNCc1cccc2c1OCCO2 | 30.57
13 | CCc1nc(CN2CCCN(c3ncnc4sccc34)CC2)no1 | 37.75
14 | CO[C@@H]1CC[C@H]2[C@H]1OCCN2CCOCc1ccccc1 | 3.11
15 | CCCc1noc(CCCC(=O)N2CCCC2c2cnn(C)c2)n1 (stereo unspecified) | 54.99
16 | Cc1ccsc1CNC1CCCN(Cc2noc(C3CC3)n2)C1 (stereo unspecified) | 17.59
17 | COc1ncccc1C(=O)NCCn1cnc(C)cc1=O | -7.16
18 | NC(=O)C1CCN(C(=O)NCc2ccccc2Cn2cncn2)CC1 | 64.07
19 | CNc1nc2cn(Cc3ccc(Cl)cc3)c(=O)c-2c[nH]1 | 16.38
20 | CCC[C@H]1CN(CCOC)C[C@@H]1NC(=O)Cn1cc(C)cn1 | -17.99
21 | Cc1ccc(-c2ncc(C(=O)N3CCC[C@H](N)C3)c(O)n2)cc1 | 63.1
22 | Cn1cnc2c1CCN(Cc1csc(Cc3ccccc3)n1)C2 | 33.61

Row | SMILES | INHIBITION [%]
23 | Cc1cccc(CN2C[C@@H]3COC[C@H](NS(C)(=O)=O)[C@@H]3C2)n1 | 32.85
24 | CCc1ncncc1C(=O)Nc1ccc2ccn(CCN(C)C)c2c1 | 38.87
25 | CS(=O)(=O)N1CCC2(CCCN(CCCc3ccccc3)C2=O)C1 (stereo unspecified) | -57.67
26 | Cc1cc(-n2nnc(C(=O)O)c2-c2ccncc2)ccc1F | -37.39
27 | O=C(Cn1cccn1)N(CCO)CCSc1ccc(Cl)cc1 | -5.53
28 | CCn1cc(S(=O)(=O)NC(CO)Cc2ccccc2)cn1 (stereo unspecified) | 29.19
29 | CCOCC(=O)N1C[C@@H]2CC[C@H]1CN(C(=O)c1ccncc1)C2 | -3.87
30 | CNc1cc(C2CCCN(C(=O)c3ccc(=O)[nH]n3)C2)ccn1 (stereo unspecified) | 27.54
31 | COc1ccc(CN2CCO[C@H]3[C@H](OCc4ccncc4)CC[C@@H]32)cc1 | -3.18
32 | CCC[C@@H]1CN(c2ncnc3sccc23)C[C@H]1NS(C)(=O)=O | 46.58
33 | CC1CN(CC(=O)N2CCOCC2)CCN1Cc1nccn1C (stereo unspecified) | 66.27
34 | CCn1cnnc1CNC(=O)N1CCOC(c2ccccc2Cl)C1 (stereo unspecified) | 42.19
35 | CC1c2ccsc2CCN1Cc1cc2c(cc1O)OCO2 (stereo unspecified) | 12.7
36 | O=C(NCc1nc[nH]n1)c1cc(COc2cccc(F)c2)[nH]n1 | 10.22
37 | C=C(C)COc1cccc(CN(CC)Cc2noc(C)n2)c1 | 36.28
38 | CCc1ncc(-c2cn(CCSc3ncn[nH]3)nn2)cn1 | -5.87
39 | Cc1cccc(CC(=O)N2CCOCC2c2c(C)n[nH]c2C)c1 (stereo unspecified) | 37.57
40 | CC(C)N1CCN(C(=O)c2ccccc2NCc2cccnc2)CC1 | 8.73
41 | OC1(CNc2cccc(F)c2)CCNCC1 | -14.66
42 | Cc1cc(C(=O)NCC(O)c2ccc(Cl)s2)c(C)o1 (stereo unspecified) | 57.75
43 | OCC1(NCc2cccc(-n3cccn3)c2)CCOCC1 | -2.38
44 | O=C(NCCc1ccncc1)c1ccc(S(=O)(=O)NC2CCC2)cc1 | 28.85

Row | SMILES | INHIBITION [%]
45 | CCNC(=O)CCC(=O)NC1(c2cccc(C(F)(F)F)c2)CCC1 | 18.85
46 | Cc1cccc(C(C(=O)N(C)CCc2cn[nH]c2)N(C)C)c1 (stereo unspecified) | 67.28
47 | Cc1nn(C)c2cnn(CCCNS(=O)(=O)Cc3ccccc3)c12 | -12.73
48 | COC(=O)c1ccc2ccn(CC3CCCO3)c(=O)c2c1 (stereo unspecified) | 52.21
49 | CC(C)C(=O)N1CCC2(CCCN(CCOc3ccccc3)C2)C1 (stereo unspecified) | 21.89
50 | Cc1cc(NC(=O)NCC(C)N2CCOCC2)n(C)n1 (stereo unspecified) | 25.53
51 | Cc1cc(NC(=O)c2ccc(F)cc2Br)n(C)n1 | -0.9
52 | Cn1cc(C2COC3(CCN(C(=O)c4ccsc4)CC3)C2)cn1 (stereo unspecified) | -0.38
53 | Cn1cnc2c1C(COCC1CCOCC1)CN(C(=O)c1ccco1)C2 (stereo unspecified) | -39.19
54 | O=C(Nc1cccnc1)[C@H]1CN(Cc2ccccn2)C[C@H]2OCC[C@@H]12 | -43.55
55 | Cc1cc(C)c(CNC(=O)N2CCN(c3cnccn3)CC2)c(=O)[nH]1 | 63.95
56 | CCCN1CCC(c2nc3ccc(NCc4ccccc4)cn3n2)CC1 | 54.65
57 | Nc1cc2c(nn1)CCN(C(=O)c1csc(-c3ccco3)n1)C2 | 64.9
58 | CCN1CCN(S(=O)(=O)N2CCc3ccccc3C2)[C@H]2CS(=O)(=O)C[C@H]21 | 25.37
59 | O=C(CC(F)(F)F)Nc1cc(F)ccc1OCC1CCCO1 (stereo unspecified) | 56.03
60 | CCCc1ccc(C(=O)N2CCn3c(nnc3C(C)C)C2)cc1 | 15.08
61 | Nc1nc(O)cc(N2CCC(c3cc(Cc4ccccc4)n[nH]3)CC2)n1 | 5.41
62 | O=C(N1CCCC1)N1CCc2c(CNc3ncccn3)cncc2C1 | 34.98
63 | Cc1ccsc1CN(C)C(=O)Cn1nc(-c2ccc(F)cc2)oc1=O | 51.99
64 | COCCN(CC1CC1)c1nc(CCN)nc2sc(C)c(C)c12 | 13.65
65 | CC(C)(C)c1nc(CN2CCOC(Cn3cncn3)C2)cs1 (stereo unspecified) | -5.09
66 | CCNC(=O)NC(=O)CN1CCOC(c2cccc(Br)c2)C1 (stereo unspecified) | 16.72
